Out of some 5,500 compounds screened, about 2,000 (36%) were called active. Not shown: some 18% with an inconclusive outcome. Rule as the data show it: active = normalized growth mostly below about 0.91 (no sharp cut-off); inconclusive = no clear call, values can overlap the other calls; inactive = mostly above about 0.92. The list shows a part of the results.
Experiment: chemical genetic growth profiling, strain panel (AID 1159580);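 also: tested at 20 µM; growth read once vehicle control cultures reached saturation at 30 °C; 1 = growth at the plate median or of vehicle wells; lower values mean less growth of the strain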
Conditions: S. cerevisiae deletion strains, growth OD
[1] = locus YDL101C, strain DUN1, hits give low values
[2] = locus YHR030C, strain SLT2, hits give low values

Measured: normalized growth

CC(C)(C)c1ccc(C(=O)NNc2c(Cl)cccc2Cl)cc1
inactive: locus YAR019C, strain CDC15, hits give low values 0.977 | locus YBL105C, strain PKC1, hits give low values 0.952 | locus YBR135W, strain CKS1, hits give low values 0.948 | locus YBR136W, strain MEC1, hits give low values 0.97 | locus YBR160W, strain CDC28, hits give low values 0.958 | locus YDL017W, strain CDC7, hits give low values 0.973 | locus YDL028C, strain MPS1, hits give low values 0.98 | [1] 0.985 | locus YDL108W, strain KIN28, hits give low values 0.965 | locus YDL132W, strain cdc53, hits give low values 0.968 | locus YDL214C, strain PRR2, hits give low values 0.9 | locus YDR052C, strain DBF4, hits give low values 0.974 | locus YDR054C, strain cdc34, hits give low values 0.981 | locus YDR226W, strain ADK1, hits give low values 0.986 | locus YDR477W, strain SNF1, hits give low values 0.948 | locus YER123W, strain YCK3, hits give low values 0.904 | locus YER133W, strain GLC7, hits give low values 0.939 | locus YFL009W, strain cdc4, hits give low values 0.975 | locus YFL029C, strain CAK1, hits give low values 0.978 | locus YFR003C, strain YPI1, hits give low values 0.974 | locus YFR019W, strain FAB1, hits give low values 0.933 | locus YFR028C, strain CDC14, hits give low values 0.973 | locus YGR040W, strain KSS1, hits give low values 0.918 | locus YGR052W, strain FMP48, hits give low values 0.946 | locus YGR092W, strain DBF2, hits give low values 0.894 | [2] 0.864 | locus YHR079C, strain IRE1, hits give low values 0.885 | locus YHR082C, strain KSP1, hits give low values 0.974 | locus YHR205W, strain SCH9, hits give low values 0.86 | locus YIL147C, strain SLN1, hits give low values 0.974 | locus YJL095W, strain BCK1, hits give low values 0.898 | locus YJL128C, strain PBS2, hits give low values 0.878 | locus YJL157C, strain FAR1, hits give low values 0.88 | locus YJR016C, strain ILV3, hits give low values 0.966 | locus YJR066W, strain TOR1 (second series), hits give low values 0.868 | locus YJR066W, strain TOR1, hits give low values 0.959 | locus YKL048C, strain ELM1, hits give low values 0.954 | locus YKL067W, strain YNK1, hits give low values 0.892 | locus YKL101W, strain HSL1, hits give low values 0.89 | locus YKL193C, strain SDS22, hits give low values 0.974 | locus YKL203C, strain TOR2, hits give low values 1.01 | locus YLR133W, strain CKI1, hits give low values 0.89 | locus YLR403W, strain SFP1, hits give low values 0.893 | locus YML070W, strain DAK1, hits give low values 0.862 | locus YMR001C, strain CDC5, hits give low values 0.971 | locus YMR205C, strain PFK2 (second series), hits give low values 0.888 | locus YMR277W, strain FCP1, hits give low values 0.971 | locus YNL006W, strain LST8, hits give low values 0.978 | locus YNL020C, strain ARK1, hits give low values 0.889 | locus YNL161W, strain CBK1, hits give low values 0.981 | locus YNL183C, strain NPR1, hits give low values 0.887 | locus YNL207W, strain RIO2, hits give low values 0.974 | locus YNL222W, strain SSU72, hits give low values 0.969 | locus YNL307C, strain MCK1 (second series), hits give low values 0.902 | locus YOL078W, strain AVO1, hits give low values 0.967 | locus YOL136C, strain PFK27, hits give low values 0.85 | locus YOR061W, strain CKA2, hits give low values 0.874 | locus YOR119C, strain RIO1, hits give low values 0.985 | locus YOR231W, strain MKK1, hits give low values 0.832 | locus YOR329C, strain SCD5, hits give low values 0.981 | locus YPL031C, strain PHO85, hits give low values 0.935 | locus YPL153C, strain RAD53, hits give low values 0.92 | locus YPL204W, strain HRR25, hits give low values 0.947 | locus YPL209C, strain IPL1, hits give low values 0.968 | locus YPR025C, strain CCL1, hits give low values 0.962 | locus YPR106W, strain ISR1, hits give low values 0.944 | locus YPR111W, strain DBF20, hits give low values 0.995 | strain NNK1, hits give low values 0.943 | strain TSCII, hits give low values 0.972
active: locus YLR113W, strain HOG1, hits give low values 0.726 | locus YPL256C, strain CLN2, hits give low values 0.834

Cc1cc(NC(=O)c2c(-c3c(Cl)cccc3Cl)noc2C)c([N+](=O)[O-])cc1C
inactive: locus YAL013W, strain DEP1, hits give low values 1.01 | locus YBR229C, strain ROT2, hits give low values 1.01 | [1] 1.08 | locus YDR150W, strain NUM1, hits give low values 1.03 | locus YEL061C, strain CIN8, hits give low values 1 | locus YGR078C, strain PAC10, hits give low values 1.04 | locus YGR229C, strain SMI1, hits give low values 0.975 | [2] 1.02 | locus YHR087W, strain rtc3, hits give low values 0.969 | locus YJR043C, strain POL32, hits give low values 1.02 | locus YJR075W, strain HOC1, hits give low values 1 | locus YLR039C, strain RIC1, hits give low values 1.04 | locus YLR058C, strain SHM2 (second series), hits give low values 0.983 | locus YLR085C, strain ARP6, hits give low values 0.999 | locus YLR262C, strain YPT6, hits give low values 0.967 | locus YML094W, strain GIM5, hits give low values 0.992 | locus YMR219W, strain ESC1, hits give low values 0.992 | locus YMR263W, strain SAP30, hits give low values 1.04 | locus YNL153C, strain GIM3, hits give low values 1.04 | locus YNL298W, strain CLA4 (second series), hits give low values 1.04 | locus YNL322C, strain KRE1, hits give low values 0.981 | locus YNR030W, strain Alg12, hits give low values 0.975 | locus YOL006C, strain TOP1, hits give low values 0.987 | locus YPL055C, strain LGE1, hits give low values 0.996 | locus YPL241C, strain CIN2, hits give low values 1.01 | locus YPR135W, strain CTF4, hits give low values 0.995

Reference: PubChem BioAssay AID1159580 (chemical genetic matrix, 2015)
